Cruzain inh Det: blocks cruzain activity in presence of Triton detergent; AID 1478; 0.43% of 200,000 active; Potency, µM, actives largely listed as inhibitors; purified cruzain, Z-FR-AMC fluorescence, 0.01% Triton; also: nearly all actives have a fitted effect of over 40% in size
Target sequence (P25779 123-467 limits assumed): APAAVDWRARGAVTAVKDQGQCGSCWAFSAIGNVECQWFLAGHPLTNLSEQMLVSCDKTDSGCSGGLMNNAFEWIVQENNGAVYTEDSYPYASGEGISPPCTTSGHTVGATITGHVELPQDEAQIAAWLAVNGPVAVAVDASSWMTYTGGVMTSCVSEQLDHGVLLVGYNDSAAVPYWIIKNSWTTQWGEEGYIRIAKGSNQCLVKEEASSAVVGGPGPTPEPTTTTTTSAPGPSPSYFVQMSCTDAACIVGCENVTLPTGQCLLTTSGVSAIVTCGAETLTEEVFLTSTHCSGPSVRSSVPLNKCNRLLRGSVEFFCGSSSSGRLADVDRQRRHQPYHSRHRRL
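Z-FR-AMC hydrolysis (2 uM substrate) by cruzain (1.5 nM) monitored kinetically at ex 360/em 450 nm after 15 min room-temperature compound exposure; 0.01% Triton X-100, pH 5.5, 5 mM DTT.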
Cruzain inh noDet: blocks cruzain activity in detergent-free assay. P25779. purified cruzain, Z-FR-AMC fluorescence, no detergent. Potency, µM, actives largely listed as inhibitors. 2.3% of 200,000 active. AID 1476; also: nearly all actives have a fitted effect of over 40% in size
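Purified cruzain at 1.5 nM, pre-incubated 15 min with compound at room temperature in 100 mM sodium acetate pH 5.5, 5 mM DTT, 0.00005% Triton X-100. Reaction started with 2 uM Z-FR-AMC; AMC fluorescence increase over 60 s gives rate.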
Each line names hits and unclear results; the compound was inactive in the other large screens. Compounds with a hit are over-represented: about 2.6% of the library has one in this group of screens. Calls follow the shape of the dose curve; as a rule, active = well fitted curve in the direction sought with a large enough effect; inconclusive = small, poorly fitted or top-dose-only effect, or another doubt; inactive = no such curve, though single readings can be large; an effect the other way counts as inactive or inconclusive.

COc1ccc(NC(=O)c2nn(C)c3c2CS(=O)(=O)c2ccccc2-3)cc1Cl	none
C#C[C@]1(O)CCC2C3CCC4=Cc5oncc5C[C@@]4(C)C3CC[C@@]21C (stereo partly drawn)	none
CC(/C=N/NC(=O)c1cc(-c2ccc(Cl)cc2)nc2ccccc12)=C\c1ccco1	Cruzain inh noDet 7.9µM
O=C(Cc1sc(-c2ccccc2Cl)nc1-c1ccccc1)Nc1ccccc1	Cruzain inh noDet 12.6µM
N#C/C(=C\Nc1ccccc1SC(F)(F)F)c1nc(-c2ccc(F)cc2)cs1	none
CCc1ccc(NC(=O)CN2C(=O)CSc3ccc(S(=O)(=O)N(C)C)cc32)cc1	Cruzain inh noDet inconclusive
CCCOc1ccc(C(=O)NNC(=S)NC(=O)c2cc(-c3ccc(Cl)cc3)nc3ccccc23)cc1	Cruzain inh noDet inconclusive
COc1ccc(-c2csc3nc(-c4ccccc4C)oc(=O)c23)cc1OC	none
Cc1cc(C)c(-c2csc(-c3cc4ccccc4oc3=O)n2)cc1C	none
CC(=O)c1nn(-c2cccc(Br)c2)cc1C(=O)c1ccc(C)cc1	none
CCNc1ncc2nc(CCc3ccccc3)c(=O)n(C)c2n1	none
COc1ccc2oc(=N)c(C(=O)Nc3ccccc3)cc2c1	none
CC(=O)Nc1ccc(NC(=O)Cn2c(-c3ccc(F)cc3)cnc2SCC(=O)Nc2c(C)cccc2C)cc1	Cruzain inh noDet 20µM
Cc1cc2oc(=O)cc(-c3ccccc3)c2c(C)c1-c1sccc1C=O	Cruzain inh noDet inconclusive
O=C(CSCc1ccc(F)cc1)N1CCc2c([nH]c3ccccc23)C1c1ccc(Cl)cc1 (stereo not drawn)	Cruzain inh noDet 7.94µM
CCCn1c(C)cc(C(=O)CSc2nc3ccccc3c(=O)n2Cc2ccco2)c1C	none
COc1ccc(NC(=O)c2c(C)oc3ccc(O)c(CN4CCC(C)CC4)c23)cc1Cl	none
COc1ccc(CC(=O)Nc2ccc(-c3noc(-c4cc(OC)c(OC)c(OC)c4)n3)cc2)cc1	none
Cc1ccc(-n2ncc3c(NCc4ccccc4)ncnc32)cc1C	none
O=C(N=Nc1c(O)[nH]c2ccccc12)c1cccc(S(=O)(=O)N2CCCCC2)c1	none
CN1[C@@H]2CC(OC(=O)[C@H](CO)c3ccccc3)C[C@@H]1[C@H]1O[C@H]12 (stereo partly drawn)	none
CC(C)c1cnc2c(c1SCC(=O)N1CCCCC1)c(=O)n(C)c(=O)n2C	none
NS(=O)(=O)c1ccc(CCNc2nc3c(-c4cccc(F)c4)nnn3c3ccccc23)cc1	Cruzain inh noDet 20µM
COc1ccc2ccccc2c1C1CC(=O)N2CN(C3CCCCC3)CSC2=C1C#N (stereo not drawn)	Cruzain inh noDet inconclusive
Cc1ccc(N=Cc2nc(-c3ccco3)oc2O)cc1	none
COC(=O)CN1C(=O)CSc2ccc(S(=O)(=O)Nc3ccc(Cl)cc3C)cc21	none
O=C1/C(=C/c2ccccc2)NC(=S)N1C(c1ccccc1)c1ccccc1	Cruzain inh noDet 20µM
COc1ccc(-c2cc(C#N)nc(N3CCNCC3)n2)cc1	Cruzain inh noDet 32µM
CCOc1ccc(C(=O)/C=C/Nc2ccc(S(=O)(=O)N=C(N)N)cc2)cc1	none
CCc1ccc(NC(=O)C(CC)Sc2nc3cc4c(cc3c(=O)n2Cc2ccco2)OCO4)cc1 (stereo not drawn)	Cruzain inh noDet 25.1µM
CCCCCCCC/C=C\C/C=C\C=C\C(O)CCCC(=O)O (stereo not drawn)	none
CN1CCc2nc(SCC(=O)Nc3cccc(F)c3)c(C#N)c(-c3cccs3)c2C1	Cruzain inh noDet 20µM
Cc1ccc(/C=C(\C#N)C(=O)Nc2ccc(Br)cc2)o1	none
COc1ccc(CN2C(=O)N(c3ccc(F)cc3)C(=O)C2CC(=O)Nc2ccccc2)cc1 (stereo not drawn)	none
Cc1ccc(NC(=O)C2CCCN(c3nnc(C)c4c(C)n(-c5ccccc5)nc34)C2)cc1Cl (stereo not drawn)	none
CCCCCn1c(CNC(=O)c2cccs2)nc2ccccc21	none
CCOc1ccc(NC(=O)CCS(=O)(=O)c2ccc3c(c2)n(C)c(=O)c(=O)n3C)cc1	none
CC1Cc2ccccc2N1C(=O)CSc1ccccc1 (stereo not drawn)	none
Cc1ccc(CNC(=O)c2cc3c(=O)n4cccc(C)c4nc3n(CC3CCCO3)c2=N)cc1 (stereo not drawn)	Cruzain inh noDet inconclusive
CCCCN(C)CC(O)Cn1cc(/C=C/C(=O)c2ccc(OCC)cc2)c2ccccc21 (stereo not drawn)	none
CCOc1c(Cl)cc(/C=N/NC(N)=S)cc1OC	Cruzain inh Det 2.5µM, Cruzain inh noDet 0.5µM
COc1ccc(/C=C/C(=O)OCC(=O)Nc2cc(C(F)(F)F)ccc2Cl)cc1	Cruzain inh noDet 25µM
N=c1c(C(=O)NCC2CCCO2)cc2c(=O)n3ccccc3nc2n1Cc1cccnc1 (stereo not drawn)	Cruzain inh Det 28µM, Cruzain inh noDet inconclusive
CCCCOP(=O)(OCCCC)C(Nc1ccccc1)c1ccc2c(c1)OCO2 (stereo not drawn)	none
Cc1ccccc1CN1C(=O)C2(c3ccccc31)N(c1ccccc1)C(=O)CS2(=O)=O (stereo not drawn)	none
Cn1nc(-c2ccccc2)c(COC(=O)c2cccc(Cl)c2)c1S(=O)(=O)c1ccccc1	Cruzain inh noDet 25µM
Clc1ccccc1-c1nnc2sc(-c3ccc4c(c3)OCO4)nn12	Cruzain inh noDet inconclusive
CC(=O)OC1CC(OC(C)=O)[C@]2(C)C(CC(=O)[C@]3(C)C2CC[C@@]2(C)C(C(=O)O)OC(=O)C4OC423)C1(C)C (stereo partly drawn)	none
CSc1ccc(/C=C/c2nc3ccccc3n2S(=O)(=O)c2cccc(Cl)c2)cc1	none
Cc1cc(C(=O)NCC(=O)OCC(=O)Nc2ccc(OC(F)F)cc2)ccc1[N+](=O)[O-]	Cruzain inh Det 11µM, Cruzain inh noDet 10µM
CC(C)CC(C(=O)Nc1ccc2c(c1)OCCO2)N1C(=O)c2ccccc2C1=O (stereo not drawn)	none
Cc1ccc(C(c2sc3nc(-c4ccco4)nn3c2O)N2CCC3(CC2)OCCO3)cc1 (stereo not drawn)	Cruzain inh noDet inconclusive
Cc1ccc(-c2ccc(C(=O)Nc3ccccc3)o2)c2ccccc12	Cruzain inh noDet inconclusive
O=C(NC1CCCC1)c1ccc2c(c1)N(Cc1ccccc1Cl)C(=O)c1ccccc1S2	Cruzain inh noDet inconclusive
O=C(Cn1c(O)c(/C=C2\C=Nc3ccccc32)sc1=O)Nc1ccc2c(c1)OCO2	Cruzain inh noDet 5µM
O=C(C1CCN(c2nc3ccccc3[nH]2)CC1)N1CCN(c2cccc(Cl)c2)CC1	none
Cc1ccc(-c2cn(-c3ccc(Cl)cc3)c(S(=O)(=O)CC(=O)Nc3ccccc3)n2)cc1	Cruzain inh noDet 15.8µM
CC(C)NC(=S)N/N=C/c1sc(N2CCCCC2)nc1-c1cccs1	Cruzain inh noDet 32µM
COc1nc(-c2ccc(C)cc2)ccc1-c1noc(-c2ccc(C(C)(C)C)cc2)n1	none
CC1=NN(c2ccc(Br)cc2)C(=O)/C1=C/c1cccs1	none
Cc1ccc(C2C(/C=C3/SC(=S)NC3=O)=C(c3cccs3)Oc3ccccc32)cc1 (stereo not drawn)	Cruzain inh noDet 7.94µM
Cc1ccc(C)c(NC(=S)NC(NC(=O)N(C)C)C(Cl)(Cl)Cl)c1 (stereo not drawn)	none
Cc1ccc(NC(=O)Cn2c(=O)n(CCc3ccccc3)c(=O)c3c4c(sc32)CCCC4)cc1C	none
Cc1cc(/C=N/NC(=O)Cn2c3ccccc3c(=O)c3ccccc32)c(C)n1-c1ccccc1	Cruzain inh noDet 16µM
Cc1cc(NC(=O)CSc2nc3c(sc4ccccc43)c(=O)n2CCc2ccccc2)n[nH]1	Cruzain inh noDet 7.94µM
COc1cc(NC(=O)c2cc(-c3ccco3)on2)c(OC)cc1Cl	Cruzain inh noDet 10µM
COc1cc([C@H]2c3[nH]c4ccccc4c3C[C@H]3C(=O)N4[C@@H](c5cc(OC)c(OC)c(OC)c5)c5[nH]c6ccccc6c5C[C@H]4C(=O)N23)cc(OC)c1OC	none
CC(C)C(=O)NCC(c1ccc2c(c1)OCO2)N1CCN(c2ccccc2F)CC1 (stereo not drawn)	none
COc1ccccc1/C=C(/CC(=O)NCc1ccccc1)c1nc2ccccc2s1	Cruzain inh noDet inconclusive
COc1cc(Nc2nc(SCc3ccccc3F)nc3ccccc23)cc(OC)c1	none
COc1ccc(C2Nc3ccccc3C(=O)N2Cc2ccco2)cc1COc1ccc(NC(C)=O)cc1 (stereo not drawn)	Cruzain inh noDet inconclusive
